High-throughput results as filed in PubChem BioAssay.
Compounds with a hit are over-represented: about 13% of the library has one in this group of screens.
Pf growth 48h = P. falciparum growth inhibition at 48 hours (one generation). 310,000 tested, 5.9% active. Potency, µM (highest dose often 28.7 µM), actives largely listed as inhibitors. P. falciparum luciferase growth in erythrocytes, 48 h
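Firefly luciferase activity from engineered P. falciparum reports growth; inhibitors lower the luminescent signal. Cultures contained 2% hematocrit erythrocytes at 0.1% final parasitemia.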
HCV inh = HCV inhibition | Huh7.5.1 HCVcc-Cre infection, luciferase reporter, 44 h | 340,000 tested, 3.4% active | Potency, µM (doses to about 41.8 µM), usual class: inhibitors
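Reporter virus HCVcc-Cre (~0.5 moi) infects cells exposed to compound; seeding density 1,000 cells/well with 4 h settling beforehand. Luminescence, 15 sec read, taken 44 h post-infection following a 15 min RT substrate incubation.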
HCMV inh = blocks human cytomegalovirus replication; HFF cells, HCMV-luciferase reporter, 72 h; active compounds read low; activity change, negative = inhibition, % at 57.5 µM; 410,000 tested, 4.5% active; in the data active means activity change below about -60%; inconclusive means no clear call, values can overlap the other calls; inactive means above about -39%
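HFF cells seeded 16 h at 37C, treated with compounds, infected with luciferase-reporter HCMV at MOI 1 PFU/cell; luciferase read at 72 h post infection, normalized to buffer-only and Salinomycin controls.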
Pf growth 96h = P. falciparum growth inhibition at 96 hour, primary screen for plastid delayed-death inhibitors; P. falciparum luciferase reporter growth, 96 h; Potency, µM (titrated, usually from 28.7 µM), most hits filed as inhibitors; 320,000 tested, 6.9% active
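Two-generation exposure (96 h) targets delayed-death phenotype. Reporter parasites carrying integrated firefly luciferase, in red cells at 2% hematocrit and 0.05% parasitemia final, kept at 37 C, 5% CO2; luminescence loss indicates inhibition.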
A number is an active result; i = inactive; ? = inconclusive; nt = not tested or not shown; ! = not confirmed by another sample; [ ] = another dose, or the depositor's remark. Unless noted, the call rests on the fitted dose curve; in most records, active means well fitted inhibition curve with a large enough effect; inconclusive means small, poorly fitted or top-dose-only effect, or another doubt; inactive means no such curve, though single readings can be large or run the other way.

SMILES	Pf growth 48h	HCV inh	HCMV inh	Pf growth 96h
CCOc1ccccc1NC(=O)COc1coc(CN2CCc3ccccc32)cc1=O	12µM	7.9µM	i	?
O=c1[nH]cnc2scc(-c3ccc(F)cc3)c12	i	i	i	i
CCn1c(CNC(=O)c2ccc(Cl)cc2)nnc1SCC(=O)NC1=NCCS1	i	i	i	8.3µM
COC(=O)c1ccc(N2C(c3ccsc3)=Cc3cc4c(cc3C2CC(=O)c2ccco2)OCO4)cc1 (centres undefined)	nt	nt	-69	nt
COc1cc2c(cc1OC)n(CC(=O)Nc1ccc(C)cc1C)c(=O)n1nc(-c3ccccc3)nc21	nt	nt	i	nt
C=CCNc1nc(-c2sc(NC(=O)C(C)(C)C)nc2C)c(-n2cc(-c3ccccc3)nn2)s1	nt	nt	i	nt
COC(=O)Cc1c(C)c2ccc3c(c2oc1=O)CN(Cc1ccccc1OC)CO3	nt	nt	i	nt
Cc1oc2ncn(CC(C)C)c(=O)c2c1C(=O)N1CCN(c2ccc(F)cc2)CC1	nt	nt	i	nt
COc1ccc(-c2nc3scc(CCNS(=O)(=O)c4ccc(Oc5ccccc5)cc4)n3n2)cc1OC	nt	nt	-72	nt
CCCCN(CCCC)C(=O)c1cc2ccccc2c(=O)o1	i	i	-68.1	i
O=C(NCCOc1ccc(Cl)cc1)C1CCCCC1	12µM	i	i	i
COc1ccccc1NC(=O)n1ncc2c(C)cccc21	nt	nt	i	nt
O=C(CNCc1cccs1)NC12CC3CC(CC(C3)C1)C2	i	i	i	5.9µM
COc1cc(NC(=O)c2ccc(NC(=O)N3CCSc4ncccc43)cc2)cc(OC)c1	nt	nt	i	nt
CCOc1ccc(NC(=O)NCc2ccc3c(c2)CCN3C(C)=O)cc1	nt	nt	i	nt
CC1CCN(C(=O)CSCC(=O)Nc2nc(-c3cccs3)cs2)CC1	i	i	i	?
COc1cccc(CN(C)C(=O)c2cc(COc3ccc4ncccc4c3)on2)c1	i	5.6µM	-86	i
COc1ccc(CCCNC(=O)C2Cc3c(-c4cccc(NC(C)=O)c4)ccnc3O2)cc1 (centres undefined)	nt	nt	-61	nt
CCn1c(SCC(=O)N2c3ccccc3Sc3ccccc32)nnc1-c1ccco1	?	?	i	i
CCOC(=O)c1c(NC(=O)CSc2ncnc3ccccc23)sc(C(C)=O)c1C	i	11µM	i	i
Cc1cc2cc(C)c3nnc(SCc4ccccn4)n3c2cc1C	i	?	-65.0	?
CCOC(=O)N1CCC(NC(=O)c2ccc3c(c2)N(Cc2ccc(F)cc2)C(=O)c2ccccc2S3(=O)=O)CC1	nt	nt	i	nt
Cn1c2ccc(F)cc2c2nnc(SCCN3CCCCC3)nc21	?	11.2µM	-86.2!	?
CCOc1ccccc1N1CCN(C(=O)NC2CCCCC2)CC1	i	i	i	1.65µM
O=c1cc(Nc2ccc3c(c2)OCO3)[nH]c(=O)n1-c1ccc(Br)cc1	?	?	-77.7	i
SMILES	Pf growth 48h	HCV inh	HCMV inh	Pf growth 96h
O=C(Nc1ccc2ccccc2c1)c1ccccc1Cl	nt	nt	i	nt
COc1cnc(-c2ccccc2)[nH]c1=O	i	i	i	i
Cn1c(=O)c2ncn(CC(=O)N=Nc3c(O)[nH]c4ccccc34)c2n(C)c1=O	12µM	nt	nt	i[1.15 µM]
CC1(C)Oc2ccc3ccc(=O)oc3c2/C(=C/NNC(N)=O)C1=O	i	i	-95	i
O=S(Cc1ccc(Br)cc1)Cc1nnc(SCc2ccc(Br)cc2)n1-c1ccccc1 (centres undefined)	?	5.01µM	-80.1	?
COc1ccc(-c2c(-c3ccccc3OC)oc3ccccc23)cc1F	2.9µM	i	i	2.6µM
O=S(=O)(c1ccc(C2CCCCC2)cc1)N1CCN(c2cc(Cl)ccc2Cl)CC1	nt	nt	i	nt
Cc1cccc(-c2nnc(NC(=O)c3ccc(N4C(=O)CCC4=O)cc3)s2)c1	?	i[8.37 µM]	i	4.7µM
CCOC(=O)[C@]12CCCC=C1N(Cc1cccc3ccccc13)C(=O)[C@H](CC(=O)NCc1ccc(OC)c(OC)c1)C2	nt	nt	-76	nt
Cc1ccc(-c2csc(NC(=O)CSc3nc4ccccc4c(=O)n3CCCN(C)C)n2)cc1	?	1.41µM	i	?
CCn1c(CNC(=O)c2cccs2)nnc1SCC(=O)Nc1ccc(Cl)cc1	10µM	i	i	9.3µM
COc1ccccc1CNc1ccc(-c2nc(-c3cccc(C)c3)no2)cc1[N+](=O)[O-]	nt	nt	i	nt
COc1ccccc1OCC(=O)Nc1cc(Cl)ccc1N1CCCCC1	10.4µM	10µM	?	?
Cc1cccc(C(C)n2nnc3ccccc32)c1O (centres undefined)	14.7µM	?	i	10.4µM
CN1CC2=Cc3ccccc3OC23Oc2ccccc2C=C3C1	9.28µM	i	-80.1	11.7µM
COCCCn1c2nc3ccccc3nc2c2c(=O)n(Cc3ccc(Cl)cc3)cnc21	?	i	?	i
CN1C2CCC1CC(NC(=O)CSCc1ccc(Cl)cc1Cl)C2 (centres undefined)	?	?	i	13µM
CCc1ccc(/C=C(/C#N)c2nc(-c3ccc(C)cc3)cs2)cc1	nt	nt	i	nt
O=C(C1CCCCC1)N1CCC(c2nc3c(nnn3Cc3ccccc3Cl)c(=O)[nH]2)CC1	nt	i	i	nt
CCCCNc1ccc(S(=O)(=O)c2cccc([N+](=O)[O-])c2)cc1[N+](=O)[O-]	i	i	i	i
CN(CC(O)COc1ccc(OCC(O)CN(C)C2CCCCC2)cc1)C1CCCCC1 (centres undefined)	?	16µM	?	i
Cc1ccc(OCC(=O)Nc2cc(S(=O)(=O)N3CCCCC3)ccc2N2CCN(C)CC2)c(C)c1	2.33µM	?	i	1.47µM
COc1ccc(COC(=O)C2=C(C)NC(=O)NC2c2ccc(O)cc2)cc1 (centres undefined)	i	i	i	i
COc1ccccc1NC(=O)CSc1ccc(-c2sc(C)nc2C)nn1	nt	nt	i	nt
COc1ccccc1NC(=S)NC(NC(=O)CC(C)C)C(Cl)(Cl)Cl (centres undefined)	15µM	i	?	?
SMILES	Pf growth 48h	HCV inh	HCMV inh	Pf growth 96h
CCOc1ccc(NC(=O)C(CC)n2nc(C)c3c(C)n(-c4ccccc4)nc3c2=O)cc1 (centres undefined)	?	i	i	13µM
O=S(=O)(NCc1cccs1)c1ccc(Br)s1	i	nt	nt	i
CCOc1ccc(CC2c3cc(OCC)c(OCC)cc3CCN2C(=O)c2cc(OC)c(OC)c(OC)c2)cc1OCC (centres undefined)	1.5µM	?	i	1.3µM
O=C1c2ccccc2C(=O)N1CC1c2ccccc2CCN1C(=O)C1CCCCC1 (centres undefined)	nt	i	?	12µM
C/C(=N\Nc1ccc(S(=O)(=O)Nc2ccccc2)cc1[N+](=O)[O-])c1ccc(N2CCOCC2)cc1	?	i	i	?
C=CC[n+]1c(/C=C/c2ccc(OC(C)=O)c(OC)c2)ccc2ccccc21	nt	?	-100	?
CCOC(=O)c1c(N)sc2c1CCN(Cc1ccccc1)C2	3.8µM	nt	i	0.95µM
CCC1C(=O)C(CC)C(c2ccccc2)NC1c1ccccc1 (centres undefined)	i	i	i	i
O=C(Nc1ccccc1N1CCOCC1)c1ccc([N+](=O)[O-])o1	i	i	i	i
CCN(CC)c1ccc(NC(=S)NC(=O)c2ccco2)cc1	?	i	i	i
